Bioassay records from PubChem BioAssay.
An excerpt weighted towards active compounds, which were near 7.3% of everything screened.
AmpC inh detg – blocks E. coli AmpC beta-lactamase in detergent assay | 370,000 tested, 0.041% active | AmpC hydrolysis of nitrocefin, absorbance 480 nm, 0.01% Triton | Potency, µM (doses to about 114 µM), most hits filed as inhibitors | P00811; further: nearly all actives have a fitted effect of over 25% in size
Target sequence (P00811 whole entry, looked up): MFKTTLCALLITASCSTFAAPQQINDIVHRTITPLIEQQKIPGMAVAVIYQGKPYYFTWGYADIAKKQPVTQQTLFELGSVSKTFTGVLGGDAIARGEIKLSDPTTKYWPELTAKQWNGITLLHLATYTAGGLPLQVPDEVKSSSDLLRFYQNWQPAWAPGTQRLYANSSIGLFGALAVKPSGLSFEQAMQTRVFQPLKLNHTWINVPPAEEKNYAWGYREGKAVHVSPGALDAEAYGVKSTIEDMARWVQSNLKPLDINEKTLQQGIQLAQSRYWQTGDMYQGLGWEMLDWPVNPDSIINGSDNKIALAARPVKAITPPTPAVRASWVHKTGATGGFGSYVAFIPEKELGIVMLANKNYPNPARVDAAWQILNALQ
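20 mM phosphate pH 7.0 + 0.01% (detergent screen) or 0.0001% Triton X-100; 5.3 nM AmpC reagent; cpd preinc 15 min RT; nitrocefin (800 uM stock) to start; A480 q20 s × 4 min; Activity was normalised to no-enzyme and no-compound control wells.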
HCMV antiviral – human cytomegalovirus inhibition; HFF cells, HCMV-luciferase reporter, 72 h; hits give low values; activity change, negative = inhibition, % at 57.5 µM; 410,000 tested, 4.5% active; in the data active means activity change below about -60%; inconclusive means no clear call, values can overlap the other calls; inactive means above about -39%
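Inhibition of viral replication was scored as loss of reporter luminescence in HFFs infected with HCMV-luciferase (MOI 1 PFU/cell) for 72 h; compounds tested at 2 doses, normalized to buffer and Salinomycin controls.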
AmpC no deterg – inhibitors of E. coli AmpC beta-lactamase without detergent; AID 485341; P00811; AmpC nitrocefin hydrolysis, absorbance 480 nm, 0.0001% Triton; 330,000 tested, 0.52% active; Potency, µM (top dose mostly 57.1 µM), actives largely listed as inhibitors; further: nearly all actives have a fitted effect of over 20% in size
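AmpC (5.3 nM in the dispensed reagent) in 20 mM phosphate pH 7.0 with 0.01% (detergent screen) or 0.0001% Triton X-100 was preincubated with compounds for 15 min at room temperature. Nitrocefin was then added from an 800 uM solution, and hydrolysis was followed at 480 nm.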
HCV inh – HCV inhibition; Huh7.5.1 HCVcc-Cre infection, luciferase reporter, 44 h; Potency, µM (top dose mostly 41.8 µM), most hits filed as inhibitors; 340,000 tested, 3.4% active; AID 651820
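Whole-lifecycle infectious HCVcc-Cre system; cells 1,000/well, compound then virus (~0.5 moi) added 4 h after plating, 44 h culture. Luciferase read 15 sec following 15 min substrate incubation, room temp.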
FMDV inh – blocks foot and mouth disease virus; 410,000 tested, 1.2% active; AID 1159524; FMDV antiviral cell-based qHTS; Potency, µM (titrated, usually from 57.9 µM), usual class: inhibitors; calls by dose curve; tested in HEK293T cells; further: read-out not given here; nearly all actives have a fitted effect of over 45% in size
Numbers stand for hits; . = inactive; ? = inconclusive; / = not tested or not shown. Unless noted, the call rests on the fitted dose curve; in most records, active means well fitted curve in the direction sought with a large enough effect; inconclusive means small, poorly fitted or top-dose-only effect, or another doubt; inactive means no such curve, though single readings can be large; an effect the other way counts as inactive or inconclusive.

SMILES	AmpC inh detg	HCMV antiviral	AmpC no deterg	HCV inh	FMDV inh
O=C(NCc1ccc(Cl)cc1)C1CCN(S(=O)(=O)c2ccc(N3CCCC3=O)cc2)CC1	.	?	.	11.2µM	?
COc1ccc(CCNC(=O)c2ccc3nc(-c4ccco4)c(-c4ccco4)nc3c2)cc1OC	.	/	.	2.8µM	16µM
CCN1CCc2c(sc(NC(=O)c3ccc(S(=O)(=O)N(CC)c4ccccc4)cc3)c2C(N)=O)C1	.	.	.	?	25µM
C=C1CCC[C@]2(C)C[C@H]3OC(=O)C(CN[C@@H](C)c4ccccc4)[C@H]3CC12 (stereo partly drawn)	.	-63.9	.	?	.
Cc1nn(C)c(Cl)c1CN1CCC(CO)(CCOc2ccccc2)CC1	.	.	.	.	?
CC(C)NC(=O)c1ccccc1NC(=O)C1COc2ccccc2O1 (stereo not drawn)	.	.	.	?	?
O=C(CSC(=S)N1CCCC1)c1cc(Br)cc(Br)c1O	.	?	?	12.6µM	.
O=C1N(Cc2ccccc2)c2ccccc2C1(O)c1c[nH]c2ccccc12 (stereo not drawn)	.	.	/	/	.
C[C@]12c3[nH]c4ccc(Cl)cc4c3CCN1C(=O)[C@@H](CC(=O)NCc1cccc(C(F)(F)F)c1)C[C@@H]2C(=O)N1CCOCC1	/	.	.	7.1µM	.
CN(CC(=O)Nc1cccc(F)c1)CC(=O)Nc1cccc(S(=O)(=O)N(C)c2ccccc2)c1	/	.	/	?	?
NC(=O)c1ccc(NC(=O)C#Cc2ccccc2)cc1	.	-103	.	?	.
N=c1c2c(n(Cc3ccc(Cl)cc3Cl)c3c1CCC3)CCCC2	.	/	.	10µM	.
CCCc1c(-c2ccc(F)cc2F)ncn1Cc1cccc(-c2ccccc2)c1	/	-86.7	/	/	?
O=C(c1cc2nc(-c3ccccc3)cc(C(F)(F)F)n2n1)N1CCCC1	/	?	/	.	.
CCCS(=O)(=O)NC(=O)C1(C)CCN(C(=O)c2cc(OC)c(OC)c(OC)c2)C1 (stereo not drawn)	/	?	/	/	.
Cc1cccc(C(=O)N2CCc3cc(-c4nc(NC(=O)Cn5nnc6ccccc6c5=O)sc4C)ccc32)c1	.	/	.	.	/
CCOC(=O)c1c(NC(=S)Nc2ccccc2)sc(C)c1C	.	.	.	.	/
CC(=NCC1CCNCC1)C1=C(O)CC(C)(C)CC1=O	.	.	.	.	.
CCCCCc1cc(=O)oc2c(C(CCN3CCCCC3)c3ccc(OC)cc3)c(OC)cc(OC)c12 (stereo not drawn)	.	.	.	?	.
COc1cc(SSc2cc(OC)cc([N+](=O)[O-])c2N)c(N)c([N+](=O)[O-])c1	.	-98	.	.	?
COC(=O)N/N=C/c1ccc(-c2cc(Cl)ccc2Cl)o1	.	.	.	.	.
COc1ccc(NC(=O)/C=C/c2ccc(OC(F)F)cc2)cn1	.	.	.	11µM	.
Cc1ccc(CNCc2c(C(=O)O)n(Cc3ccccc3C)c3cc(C)ccc23)cc1	.	.	/	/	?
CCn1c(C)c(C)c2cc(C(=O)NCCCN3CCCC3)ccc21	.	.	.	.	.
N#C/C(=C\c1coc2ccc(O)cc2c1=O)C(=O)Nc1nc2ccccc2s1	.	-73	?	?	?
SMILES	AmpC inh detg	HCMV antiviral	AmpC no deterg	HCV inh	FMDV inh
CC(=NCC1CCCO1)C1=C(O)CC(C)(C)CC1=O (stereo not drawn)	?	-62	.	.	.
CN1/C(=C\C(=S)NC(=O)c2ccccc2Cl)C(C)(C)c2ccccc21	.	-84	.	?	.
COc1ccc(CN=C(N)N=C(N)N)cc1Cl	.	?	.	?	.
COc1ccc(-c2noc(-c3ccc(NCc4ccco4)c([N+](=O)[O-])c3)n2)cc1OC	.	.	/	/	.
CC(=O)N1CCC[C@H]1C(=O)N1CCc2c(cnc(C)c2CNC(=O)/C=C/c2cccs2)C1	/	/	/	/	.
Cc1cccc(C2C3=C(Nc4[nH]n(-c5ccccc5)c(=O)c42)c2ccccc2C3=O)c1 (stereo not drawn)	.	-88	.	.	.
Cc1ccc2nc(-c3ccccc3)c(Cc3cccc(Cl)c3)n2c1	/	.	/	/	.
Cc1nc(C(=O)N(Cc2cc3ccc(F)cc3nc2N2CCC(O)CC2)CC2CCCO2)cs1 (stereo not drawn)	/	/	/	/	.
Cc1c(C(=O)NCC2COc3ccccc3O2)oc2ccc(S(=O)(=O)N3CC(C)CC(C)C3)cc12 (stereo not drawn)	.	.	.	?	/
COCc1nc2oc3ccc(C)cc3c(=O)c2cc1C(=O)OC	.	-71.3	.	.	.
CC(C)(C)c1csc(NC(=O)c2ccc(Cl)s2)n1	.	?	.	8.9µM	.
C/C(=N\NC(=O)c1nn(C)c(C)c1Br)c1cccc(NC(=O)c2ccoc2C)c1	?	.	32µM	?	.
CC(C)N1CCN(c2ccc(OCC3COC(Cn4cncn4)(c4ccc(Cl)cc4Cl)O3)cc2)CC1 (stereo not drawn)	/	.	/	?	.
C/C(=N\NC(=O)c1nnn(-c2nonc2N)c1CN(C)c1ccccc1)c1ccccn1	.	/	.	4.5µM	.
O=S(=O)(NCC(c1ccco1)S(=O)(=O)c1ccccc1)c1cc(F)ccc1F (stereo not drawn)	.	-69	/	/	.
O=C(c1ccc2[nH]ccc2c1)N1CCOc2ccc(CN3CCN(c4ccccn4)CC3)cc2C1	/	/	/	/	25µM
CN(Cc1ccc(Cl)c(Cl)c1)C(c1cc2ccccc2o1)c1nnnn1C(C)(C)C (stereo not drawn)	/	-78	/	/	22µM
COC(=O)c1cnc(N)s1	/	.	/	.	.
N=c1c2c(n(Cc3ccccc3)c3c1CCC3)CCC2	.	-97	.	?	?
Cc1ccc(C)c(NC(=O)Cn2cc(S(=O)(=O)Cc3cccc(Cl)c3)c3ccccc32)c1	.	?	/	/	.
Cc1ccc(NC(=O)Cc2ccc(Cl)cc2)cc1S(=O)(=O)N1CCCCCC1	.	.	.	10µM	?
CC(C)C[C@H](NC(=O)c1[nH]cnc1C(=O)N[C@@H](Cc1ccccc1)C(=O)OC(C)(C)C)C(=O)OC(C)(C)C	.	-89	.	?	.
CCN1C[C@@H]2[C@@H]3C(=O)N(C)C(=O)[C@@H]3[C@](C)(C1=O)N2C(=O)c1ccc(Cl)cc1	/	.	/	.	.
COc1ccc(Cn2ccc3nc(C)c(C(=O)Nc4ccc(OC)cc4)cc3c2=O)cc1	.	.	/	/	.
COCCN(C(=O)CCC(=O)Nc1nccs1)C(C(=O)NC(C)(C)C)c1ccc(F)cc1 (stereo not drawn)	.	.	.	.	.
SMILES	AmpC inh detg	HCMV antiviral	AmpC no deterg	HCV inh	FMDV inh
O=C(/C=C/c1cccc([N+](=O)[O-])c1)NC(=S)Nc1cccc(NC(=O)c2ccccc2Cl)c1	.	-74	.	.	?
Cn1c(=O)cc(OCC(=O)N2CCN(C3CCCCC3)CC2)c2ccccc21	?	.	0.891µM	.	.
CCN1CCN(Cc2ccc(NC(=O)c3ccc(C)c(NC(=O)c4nccn4C)c3)cc2C(F)(F)F)CC1	.	.	.	.	.
CCOC(=O)C1=C(c2ccccc2)c2ccc(OC)cc2N(S(=O)(=O)C(F)(F)F)C1C(=O)OCC (stereo not drawn)	/	.	.	2µM	?
CCN1CCN(c2cc(C)c3cc(NC(=O)c4cc(OC)c(OC)c(OC)c4)ccc3n2)CC1	.	.	/	/	.
CC(=O)Nc1cccc(Oc2nc(-c3ccccn3)nc3ccccc23)c1	.	-61	.	?	?
COc1ccccc1NS(=O)(=O)c1cccc(NC(=O)Nc2ccc(Cl)cc2)c1	.	-85	.	?	?
CC(=O)C1=NN(c2ccccc2)C(c2ccc3c(c2)OCO3)N1c1ccccc1 (stereo not drawn)	.	?	.	?	.
